The source of these data is PubChem BioAssay (NCATS).

Records with an inconclusive call do not appear. Unmarked numbers belong to inactive results. Activity calls are given as the source filed them. Calls follow the shape of the dose curve; as a rule, active = well fitted inhibition curve with a large enough effect; inconclusive = small, poorly fitted or top-dose-only effect; inactive = flat fitted curve, though single readings scatter. Where a SMILES comes first, the peptide text is derived from it. [ ]: non-standard residue; d: D form. dPhe(4-Cl) = N[C@H](Cc1ccc(Cl)cc1)C(=O)O; d2Nal = N[C@H](Cc1ccc2ccccc2c1)C(=O)O; dCit = NC(=O)NCCC[C@@H](N)C(=O)O; d3Pal = N[C@H](Cc1cccnc1)C(=O)O

Holding throughout (assay): Cytotoxic Profiling of Annotated Libraries Using Quantitative High-Throughput Screening (AID 1296008); also: nearly all actives have a fitted effect of over 60% in size
Common to all, as to details: Five cell lines viability, CellTiter-Glo ATP luminescence, 48-72 h; max response: hits give low values
(ATP-based viability assays read luminescence as a measure of living cells.)

One test relates to HaCat. The essentials: (§1)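 Cytotoxicity was measured as CellTiter-Glo ATP luminescence, read after 10 min at room temperature. Compound treatment of the cells lasted 48 or 72 hr at 37 degrees Celsius in a qHTS format.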
In another test the test system is KB-3-1. The procedure, abridged:
as §1

A further test has as its system NIH3T3. The procedure, abridged: as §1
% is scaled to controls: 0 for no effect and ±100 for the full control effect; potency is read from the fitted curve at half-maximal effect.

In the case of `CC1(C)CC2C(O)c3cocc3CC(C)(O)C2C1` (centres undefined), the max response is -7.3% in the test on HaCat, 5.78% with KB-3-1 and 2.81% in the test with NIH3T3.
In the case of `CC(=O)N[C@H](Cc1ccc2ccccc2c1)C(=O)N[C@H](Cc1ccc(Cl)cc1)C(=O)N[C@H](Cc1cccnc1)C(=O)N[C@@H](CO)C(=O)N[C@@H](Cc1ccc(O)cc1)C(=O)N[C@H](CCCNC(N)=O)C(=O)N[C@@H](CC(C)C)C(=O)N[C@@H](CCCN=C(N)N)C(=O)N1CCC[C@H]1C(=O)N[C@H](C)C(N)=O` (Ac-[d2Nal][dPhe(4-Cl)][d3Pal]SY[dCit]LRP[dA]-NH2), the results for the max response with HaCat, in the test on KB-3-1 and in the test on NIH3T3 were -5.33%, 9.13% and 4.07%, respectively.
On the same counts, the results for `COC1C(=O)CCC2(CO2)C1(O)C1(C)OC1CC=C(C)C` (centres undefined) are -2.7%, 6.79% and -14.1%.
In the case of `CC1(C(=O)O)CCCC2(C)C3=CCC4CC3(CCC12)CC4CO` (centres undefined), the values for the max response in the test with HaCat, in the test with KB-3-1 and in the test on NIH3T3 were 2.08%, 2.22% and -1.37%, respectively.
Regarding `COc1ccc2c(OC)c3ccoc3nc2c1OC`, the max response with HaCat was -7.51%; with KB-3-1, 4.27%; with NIH3T3, -9.34%.
With `N#Cc1cnc2cnc(NCc3cccnc3)cc2c1Nc1ccc(F)c(Cl)c1`, the Potency with HaCat is 20.6 µM (active). Besides, the max response with KB-3-1 was -15.8%; in the test with NIH3T3 it was -8.77%.
`COc1cc2c(cc1OC)CC(=O)N(CCCNC[C@H]1Cc3cc(OC)c(OC)cc31)CC2`: the max response in the test with HaCat was -2.44%; with NIH3T3, -0.121%. Further, the call in the test with KB-3-1 was inactive.
As for `C=C(C(=O)O)C1CCC2(C)CCC(O)C(=C)C2C1` (centres undefined), the results for the max response with HaCat and in the test with NIH3T3 were -10.5% and -5.34%, respectively. Besides, the compound was called inactive in the test on KB-3-1.
Consider `OC[C@H]1O[C@@H](Oc2ccccc2)[C@H](O)[C@@H](O)[C@@H]1O`, for which the max response in the test on HaCat is 3.54%; in the test with NIH3T3, -2.04%. The call in the test with KB-3-1 was inactive.
Take `Cc1c(C(=O)N2CCOc3ccc(-c4ccc(N)nc4)cc3C2)ccc(S(C)(=O)=O)c1F`: in the test with HaCat, the max response was 2.5%. Besides, the Potency with KB-3-1 is 7.31 µM (active); in the test with NIH3T3, 11.6 µM (active).
In the case of `CC(C)(O)/C=C/CC(C)(O)C1C(O)CC2(C)C3CCC4C(C)(C)C(=O)CCC4(C)C3CCC12C` (centres undefined), the max response with HaCat was -10.7%; in the test with NIH3T3, -0.144%. Further, the outcome with KB-3-1 was inactive.
As for `CC(C)=CCC/C(C)=C/CCC1(C)Oc2c(c(O)cc3c2CN(C(CCC(=O)O)C(=O)O)C3=O)CC1O` (centres undefined), the max response in the test on HaCat is -10.3%; in the test on NIH3T3, -11%. Besides, the outcome in the test with KB-3-1 was inactive.
As for `Cc1cccc(C)c1-n1c(=O)c2cnc(Nc3ccc(N4CCN(C)CC4)cc3)nc2n2c3ccccc3nc12`, the figures for the Potency in the test with HaCat, with KB-3-1 and in the test on NIH3T3 were 2.06 µM (active), 0.731 µM (active) and 1.3 µM (active), respectively.
`CC1=CC(=O)CC(C)(CO)C1(O)/C=C/C(C)O[C@@H]1O[C@H](CO)[C@@H](O)[C@H](O)[C@H]1O` (some centres undefined): the max response in the test on HaCat was 2.49%; in the test on KB-3-1, -2.84%; in the test on NIH3T3, -3.42%.
`NC(=O)c1cccc(-c2cc(OC(=O)NC3CCCCC3)ccc2O)c1`: the max response in the test with HaCat was 4.07%; in the test on KB-3-1, -19.2%; in the test with NIH3T3 it was -3.22%.
For `CC(O)CO[C@@H]1O[C@H](CO)[C@@H](O)[C@H](O)[C@H]1O` (some centres undefined), the max response in the test with HaCat is -15.1%; with NIH3T3, 0.151%. For the same compound, the compound was classed as inactive in the test on KB-3-1.
Take `CC(C)CC1NC(=O)C2CC3(O)c4ccccc4NC3N2C1=O` (centres undefined): the max response in the test on HaCat was -17.2%; with KB-3-1, 7.2%; in the test with NIH3T3, -1.31%.
Consider `CCC(O)(C(=O)OCc1ccccc1NC(=O)CCC(=O)O)C(C)O` (centres undefined), for which the max response with HaCat is -3.62%; in the test with NIH3T3 it was -2.36%. For the same compound, the result in the test on KB-3-1 was inactive.
On to `C=C[C@H]1C(O[C@@H]2O[C@H](CO)[C@@H](O)[C@H](O)[C@H]2O)OC=C2C(=O)N3CCc4c([nH]c5ccccc45)[C@H]3C[C@H]21` (some centres undefined), for which the max response with HaCat was 2.83%; with KB-3-1, 3.99%; in the test on NIH3T3, 2.76%.
On the same counts, the results for `C[C@@H]1C(=O)O[C@H]2[C@H](O)C34[C@H]5C[C@@H](C(C)(C)C)C36[C@@H](OC(=O)[C@@H]6O)O[C@@]4(C(=O)O5)[C@@]12O` (some centres undefined) are -29.1%, -3.61% and -2.5%.
Regarding `COc1cc(C(=O)OC[C@@]2(O)CO[C@@H](O[C@H]3[C@H](Oc4ccc(C(=O)O)cc4OC)O[C@H](CO)[C@@H](O)[C@@H]3O)[C@@H]2O)ccc1O`, the max response in the test on HaCat was 1.78%; in the test on NIH3T3, 3.57%. Moreover, the call in the test with KB-3-1 was inactive.
Take `O=C(OCC1=CC(O)C2C=CO[C@@H](O[C@@H]3O[C@H](CO)[C@@H](O)[C@H](O)[C@H]3O)C12)c1ccccc1` (some centres undefined): the results for the max response in the test with HaCat, in the test with KB-3-1 and with NIH3T3 were 1.81%, 2.99% and 1.21%, respectively.
As for `C=C1CC2C(C)(CCC(=O)O)C(C(C)(C)O)CCC2(C)C2C(=O)OC(C)(C(=O)OC)C(=O)C12C` (centres undefined), the max response is 4.3% with HaCat and -2.52% in the test on NIH3T3. In the test with KB-3-1, the outcome was inactive.
